Measurements from PubChem BioAssay (NCATS).
Records with an inconclusive call do not appear. The source made the active and inactive calls. Calls come from the whole dose curve; as a rule, active = well fitted curve in the direction sought with a large enough effect; inconclusive = small, poorly fitted or top-dose-only effect, or another doubt; inactive = no such curve, though single readings can be large; an effect the other way counts as inactive or inconclusive.

Legend:
[1] = tested on: Hek293T; assay: Primary qHTS to identify gynecologic anti-cancer compounds using libraries of approved drugs and bioactive compounds (AID 1345084); conditions: Gynecologic cancer cell panel viability, ATPlite luminescence, 48 h, control line for the selectivity index; series mostly up to 57.5 µM; note: nearly all actives have a fitted effect of over 55% in size
In short: (§1)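 Five-concentration response, 48 h; readout is ATP-driven luciferase luminescence.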

[2] = tested on: JEG-3; assay: as above; conditions: Gynecologic cancer cell panel viability, ATPlite luminescence, 48 h; series mostly up to 57.5 µM
In short: as §1

[3] = tested on: OV90; assay: as above; conditions: Gynecologic cancer cell panel viability, ATPlite luminescence, 48 h; series mostly up to 57.5 µM
In short: as §1

[4] = tested on: PA-1; assay: as above; conditions: Gynecologic cancer cell panel viability, ATPlite luminescence, 48 h; series mostly up to 57.5 µM
In short: as §1

[5] = tested on: SKOV3; assay: as above; conditions: Gynecologic cancer cell panel viability, ATPlite luminescence, 48 h; series mostly up to 57.5 µM
In short: as §1

[6] = tested on: Tov-21-G; assay: as above; conditions: Gynecologic cancer cell panel viability, ATPlite luminescence, 48 h; series mostly up to 57.5 µM
In short: as §1

[7] = tested on: Tov112D; assay: as above; conditions: Gynecologic cancer cell panel viability, ATPlite luminescence, 48 h; series mostly up to 57.5 µM
In short: as §1

[8] = Drug repurposing screens with cells derived from glioblastoma tumor samples (AID 1345199); conditions: GBM patient neurospheres viability, ATP luminescence, 48 h; note: nearly all actives have a fitted effect of over 40% in size
In short: (§2)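 Primary testing used CD133+ neurospheres from four GBM patients, seven concentrations, 48 h exposure and ATP-based viability; confirmation added three slower-growing patient lines.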

[9] = tested on: astro; assay: as above; conditions: viability, ATP luminescence, 48 h; series mostly up to 45.9 µM
In short: as §2

[10] = at 45.9 µM (top of the series), tumour line B
[11] = at 45.9 µM (top of the series), tumour line D
[12] = at 46 µM (top of the series), tumour line A
[13] = at 46.1 µM (top of the series), tumour line C
[14] = at 20 µM (top of the series), tumour line C
[15] = at 21.2 µM (top of the series), tumour line B
[16] = at 21.2 µM (top of the series), tumour line D
[17] = at 21.3 µM (top of the series), tumour line A
% is set by controls: 0 for no effect and ±100 for the full control effect.

CC(C(=O)O)c1ccc2c(c1)CC(=O)c1ccccc1S2 (stereo not given)
inactive: Potency [1] | Potency [2] | Potency [3] | Potency [4] | Potency [5] | Potency [6] | Potency [7] | activity, negative = cell killing [8, 10] -3.56% | activity, negative = cell killing [8, 11] -21.1% | activity, negative = cell killing [8, 12] -9.77% | activity, negative = cell killing [8, 13] 5.54%

CC(C)C1CCC(C(=O)N[C@H](Cc2ccccc2)C(=O)O)CC1 (stereo not given in full)
inactive: Potency [1] | Potency [2] | Potency [3] | Potency [4] | Potency [5] | Potency [6] | Potency [7] | activity, negative = cell killing [8, 10] -7.58% | activity, negative = cell killing [8, 11] 5.65% | activity, negative = cell killing [8, 12] -15.4% | activity, negative = cell killing [8, 13] -13.4% | Potency [9]

O=S(=O)(O)CCS
inactive: Potency [1] | Potency [2] | Potency [3] | Potency [4] | Potency [5] | Potency [6] | Potency [7] | activity, negative = cell killing [8, 10] -4.82% | activity, negative = cell killing [8, 11] -6.41% | activity, negative = cell killing [8, 12] -21.8% | activity, negative = cell killing [8, 13] -18%

Cc1onc(-c2ccccc2Cl)c1C(=O)N[C@@H]1C(=O)N2[C@@H]1SC(C)(C)[C@@H]2C(=O)O
inactive: Potency [1] | Potency [2] | Potency [3] | Potency [4] | Potency [5] | Potency [6] | Potency [7] | activity, negative = cell killing [8, 14] 1.94% | activity, negative = cell killing [8, 15] -1.92% | activity, negative = cell killing [8, 16] -24.2%

CC[C@H](NC(C)C)[C@H](O)c1ccc(O)c2[nH]c(=O)ccc12
inactive: Potency [1] | Potency [2] | Potency [3] | Potency [4] | Potency [5] | Potency [6] | Potency [7] | activity, negative = cell killing [8, 10] -9.21% | activity, negative = cell killing [8, 11] -7.02% | activity, negative = cell killing [8, 12] -27% | activity, negative = cell killing [8, 13] 18.7%

CCOC(=O)c1ccc(C#Cc2ccc3c(c2)C(C)(C)CCS3)nc1
inactive: Potency [1] | Potency [2] | Potency [3] | Potency [4] | Potency [5] | Potency [6] | Potency [7]

CCOC(=O)[C@H](CCc1ccccc1)N[C@H]1CS[C@H](c2cccs2)CN(CC(=O)O)C1=O
inactive: Potency [1] | Potency [2] | Potency [3] | Potency [4] | Potency [5] | Potency [6] | Potency [7] | activity, negative = cell killing [8, 10] -5.27% | activity, negative = cell killing [8, 11] -7.87% | activity, negative = cell killing [8, 12] -16.7% | activity, negative = cell killing [8, 13] -21.6% | Potency [9]

CN(C)CCc1c[nH]c2ccc(C[C@H]3COC(=O)N3)cc12
inactive: Potency [1] | Potency [2] | Potency [3] | Potency [4] | Potency [5] | Potency [6] | Potency [7] | activity, negative = cell killing [8, 10] -19.9% | activity, negative = cell killing [8, 11] -11% | activity, negative = cell killing [8, 13] 4.56%

CCn1cc(C(=O)O)c(=O)c2cc(F)c(N3CCN(C)CC3)cc21
inactive: Potency [1] | Potency [2] | Potency [3] | Potency [4] | Potency [5] | Potency [6] | Potency [7] | activity, negative = cell killing [8, 10] -12.6% | activity, negative = cell killing [8, 11] -0.981% | activity, negative = cell killing [8, 13] -19.8%

O=NN(CCCl)C(=O)NC1CCCCC1
inactive: Potency [1] | Potency [2] | Potency [3] | Potency [4] | Potency [5] | Potency [6] | Potency [7] | activity, negative = cell killing [8, 10] -2.15% | activity, negative = cell killing [8, 11] -13.5% | activity, negative = cell killing [8, 13] -16.6%

Cn1nnc2c(C(N)=O)ncn2c1=O
inactive: Potency [1] | Potency [2] | Potency [3] | Potency [4] | Potency [5] | Potency [6] | Potency [7] | activity, negative = cell killing [8, 10] -3.24% | activity, negative = cell killing [8, 11] -16.1% | activity, negative = cell killing [8, 12] -21.4% | activity, negative = cell killing [8, 13] -14.3%

O=C(O)CSCC(=O)NC1CCSC1=O (stereo not given)
inactive: Potency [1] | Potency [2] | Potency [3] | Potency [4] | Potency [5] | Potency [6] | Potency [7] | activity, negative = cell killing [8, 10] -7.24% | activity, negative = cell killing [8, 13] 18.1%

NS(=O)(=O)c1cc2c(cc1Cl)NC(C(Cl)Cl)NS2(=O)=O (stereo not given)
inactive: Potency [1] | Potency [2] | Potency [3] | Potency [4] | Potency [5] | Potency [6] | Potency [7] | activity, negative = cell killing [8, 14] 6.84% | activity, negative = cell killing [8, 15] -4.6% | activity, negative = cell killing [8, 16] -11.1% | activity, negative = cell killing [8, 17] -6.45%

CCn1cc(C(=O)O)c(=O)c2cc(F)c(N3CCNCC3)cc21
inactive: Potency [1] | Potency [2] | Potency [3] | Potency [4] | Potency [5] | Potency [6] | Potency [7] | activity, negative = cell killing [8, 14] 2.43% | activity, negative = cell killing [8, 15] -7.83% | activity, negative = cell killing [8, 16] -12% | activity, negative = cell killing [8, 17] -21.7% | activity, negative = cell killing [8, 10] 1.94% | activity, negative = cell killing [8, 11] 2.4% | activity, negative = cell killing [8, 13] -8.69%

C#CCN[C@@H]1CCc2ccccc21
inactive: Potency [1] | Potency [2] | Potency [3] | Potency [4] | Potency [5] | Potency [6] | Potency [7] | activity, negative = cell killing [8, 10] -8.4% | activity, negative = cell killing [8, 11] -8% | activity, negative = cell killing [8, 12] -26% | activity, negative = cell killing [8, 13] -23.8%

O=c1oc2c(O)c(O)cc3c(=O)oc4c(O)c(O)cc1c4c23
inactive: Potency [1] | Potency [2] | Potency [3] | Potency [4] | Potency [5] | Potency [6] | Potency [7] | activity, negative = cell killing [8, 10] -21.4% | activity, negative = cell killing [8, 13] -1.64%

CCCN[C@H]1CCc2nc(N)sc2C1
inactive: Potency [1] | Potency [2] | Potency [3] | Potency [4] | Potency [5] | Potency [6] | Potency [7] | activity, negative = cell killing [8, 10] 3.81% | activity, negative = cell killing [8, 11] 9.12% | activity, negative = cell killing [8, 12] -26.8% | activity, negative = cell killing [8, 13] -13%

CNNCc1ccc(C(=O)NC(C)C)cc1
inactive: Potency [1] | Potency [2] | Potency [3] | Potency [4] | Potency [5] | Potency [6] | Potency [7] | activity, negative = cell killing [8, 10] -4.85% | activity, negative = cell killing [8, 11] -17.7% | activity, negative = cell killing [8, 13] -14.6%
